Measurements: PubChem BioAssay AID1645879 (National Center for Advancing Translational Sciences (NCATS), 2021)
Inconclusive results are not listed. Where a call stands in place of a potency, no number is given. Activity calls are given as the source filed them. The call rests on the fitted dose curve; in most records, active means well fitted inhibition curve with a large enough effect; inconclusive means small, poorly fitted or top-dose-only effect; inactive means no such curve, though single readings can be large or run the other way.

Test: Counterscreen qHTS assay for inhibitors of N-terminal methyltransferase 1 (NTMT1): SPKRIA Counterscreen Assay
Details: biochemical qHTS; series mostly up to 99.2 µM
Source text: Assay Submitter (PI): Rong Huang Ph.D,
Purdue University, West Lafayette, IN 47907
The N-terminal methytransferase 1 is the first methyltransferase that methylates protein alpha-N-amines and plays an important role in regulating cell mitosis, chromatin interactions and DNA repair. It is observed to be over-expressed in various cancer patient tissues like malignant melanoma and colorectal cancer tissues. Knockdown of NTMT1 in cancer cells causes cell mitotic defects and enhances sensitivity to DNA damaging chemotherapeutics. […] These critical cellular processes in which NTMT1 is implicated, coupled with emerging links to cellular dysfunction, strengthen the inference that NTMT1 is a compelling novel anticancer target. Progress have been made in understanding the molecular properties of NTMT1 and the biological consequences of protein alpha-N-terminal methylation, but there are no specific small molecule probes available for NTMT1 to fully characterize its MTase activity. To address this unmet need, a panel of assay is created and established to enable quantitative high-throughput screening (qHTS) for novel, potent, and selective small molecule NTMT1 inhibitors. Two orthogonal qHTS that use different reagents (ThioGlo vs. MTaseGlo) are developed for primary robotic screening against the NCATS chemical library of more than 400,000 small molecules. Identified inhibitors are reacquired, validated, and further characterized.
MTaseGlo Assay is a luminescence screen that measure the activity of methyltransferases based on the reaction product S-adenosyl homocysteine (SAH). The substrate SAM is converted to SAH upon enzyme activation. MTase-Glo reagent and detection solution convert SAH to ATP and measure the light from the luciferase reaction. Nicotinamide N-methyltransferase (NNMT) is a cystolic enzyme that catalyzes the transfer of a methyl group from the co-factor SAM onto the substrate, nicotinamide (NA) to form 1-methyl-nicotinamide (MNA) and SAH. NNMT MTaseGlo assay is used as a counterscreen to evaluate selectivity of identified inhibitors.
SPKRIA and Ac-RCC-10 control is provided by the Huang laboratory.
PROTOCOL TABLE; SEQUENCE No. (e.g., 1, 2, 3, etc.); […] (e.g., Cells, Incubation, Reagent, etc.); VALUE; DESCRIPTION
1; Reagent; 3 uL; dispense assay buffer.
2; Compound; 23 nL; pin compounds and control into the assay plate.
3; Time; 15 min; room temperature incubation.
4; Reagent; 1 uL; dispensed [4x] substrate or buffer.
5; Time; 30 min; incubate at room temperature.
6; Reagent; 1 uL; dispense MTase-Glo Reagent (R).
7; Time; 30 min; incubate at room temperature.
8; Reagent; 5 uL; dispense [1x] MTase-Glo Detection Solution to allow for ADP to be converted to ATP.
9; Centrifugation; 1,000 RPMs; assay plates were centrifuged.
10; Incubation; 30 min; room temperature.
11; Detection; Luminescence; ViewLux plate reader (clear filter, 10 second exposure).
NOTES (numbers refer to Sequence numbers above; values are from representative experiments)
1; Dispense the assay buffer into Greiner 1536-well black / solid bottom assay plate (Greiner Bio One, Monroe, NC).
2; Pin control inhibitor Ac-RCC1-10 at a final concentration range of 234 nM to 143 uM using a Wako Pin Tool (Wako Automation USA) equipped with a 1536-slotted pin array (Wako Automation, Richmond, VA). Pin compound library into the assay plates (columns 5 - 48) at a final concentration range of 97 nM to 250 uM.
3; Incubate the assay plates at room temperature.
4; Dispense 1 uL of substrate SPKRIA solution (final concentration 1 uM) or 1 uL buffer was added to the wells bringing the final assay volume to 4uL. The assay plate was covered with metal lids.
5; Incubate the assay plate at room temperature.
6; Dispense 1 uL of 5x MTase-Glo Reagent in the assay plate.
7; Incubate at room temperature to allow for SAH to be converted to ADP
8; Dispense 5 uL of 5x MTase-Glo Detection Solution in the assay plate to allow for ADP to be converted to ATP.
9; Assay plates were centrifuged for 15 seconds.
[…]

| SMILES | Potency |
| --- | --- |
| O=C(Nc1noc2ccccc12)c1ccc(F)cc1 | 39.8 µM (active) |
| OCc1cccc(-c2noc(-c3ccccc3F)n2)c1 | inactive |
| COCCCNC(=O)CSc1c2c(nc3ccc(Cl)cc13)CCCC2 | inactive |
| COc1cccc(C(=O)Nc2nc3c(s2)CCCC3)c1 | 50.1 µM (active) |
| Cc1cccc(C(=O)Nc2sc3c(c2C(=O)O)CCCC3)c1 | 50.1 µM (active) |
| O=C(O)c1cccc(-c2noc(-c3ccccc3F)n2)c1 | inactive |
| CCCn1c(/C=C/c2ccccc2)nc2ccccc21 | inactive |
| O=C(Nc1noc2ccccc12)c1c(F)cccc1F | inactive |
| C[C@]12CC[C@@H]3c4ccc(O)cc4CC[C@H]3[C@@H]1C[C@@H](O)[C@@H]2O | inactive |
| COc1ccccc1C(=O)Nc1onc2c1CCCC2 | inactive |
| c1cncc(-c2ccc3ncnc(NCc4cccs4)c3c2)c1 | 44.7 µM (active) |
| Oc1cccc(Nc2cc(-c3ccccc3)ncn2)c1 | 39.8 µM (active) |
| NC(=O)c1ncn([C@@H]2O[C@H](CO)[C@@H](O)[C@H]2O)c1N | inactive |
| CCC1(C)CC(=O)NC1=O (stereo not given) | inactive |
| CNc1sc(-c2cccc3ccccc23)nc1C#N | inactive |
| Nc1nc2c(s1)C(c1ccccc1Cl)CC(=O)N2 (stereo not given) | inactive |
| O=C(O)c1ccc(-c2noc(-c3cccc(Cl)c3)n2)cc1 | inactive |
| CCCNC(=O)CSc1c(CCC)cnc2c1c(=O)n(C)c(=O)n2C | inactive |
| O=c1[nH]cnc2nc[nH]c12 | inactive |
| CC(C)(C)c1ccc(-c2csc(N3CCC(C(N)=O)CC3)n2)cc1 | inactive |

| SMILES | Potency |
| --- | --- |
| O=c1c2cc3c(cc2nc2sc(Nc4ccccc4)nn12)OCO3 | inactive |
| Cc1cc2c(s1)c1cnn(Cc3ccc(C)c(F)c3)c(=O)c1n2C | inactive |
| Cc1cccc(-n2cnc3cc(C(=O)NC4CCCC4)ccc32)c1 | 44.7 µM (active) |
| O=C(Nc1ccc2c(c1)CCC2)Nc1nnc(-c2ccncc2)s1 | inactive |
| Oc1ccc(-c2nc(-c3ccc(F)cc3)c(-c3ccncc3)[nH]2)cc1 | 44.7 µM (active) |
| CC(C)CCNc1ncnc2c1cnn2-c1cccc(Cl)c1 | 22.4 µM (active) |
| O=c1cc(-c2ccccc2)oc2ccc(O)cc12 | 31.6 µM (active) |
| CC(C)c1ccc(Nc2ncnc3c2nc2n3CCCC2)cc1 | 50.1 µM (active) |
| CN(C)C(=O)c1ccc(-c2cc[nH]c(=O)c2N)cc1 | inactive |
| CC(=O)C1CCC2C3CCC4=CC(=O)CCC4(C)C3CCC12C (stereo not given) | inactive |
| CCc1cc(C(N)=S)ccn1 | inactive |
| Cc1cc(C)nc(NC(=S)N2CCN(c3ccccn3)CC2)c1 | inactive |
| Cc1c(Cl)ccc2sc(N3CCN(C(=O)C4CC4)CC3)nc12 | inactive |
| NC(=O)C1CCN(c2nc(-c3cccc4ccccc34)cs2)CC1 | inactive |
| O=C(c1ccc(/C=C/c2n[nH]c3ccccc23)cc1)N1CCNCC1 | inactive |
| O=C(Nc1nc2c(s1)CCCC2)c1ccccc1F | 39.8 µM (active) |
| O=C(Nc1onc2c1CCCC2)c1ccccc1 | inactive |
| Oc1ccc(Cl)cc1Nc1nc2ccccc2n2cnnc12 | inactive |
| C1CCC(C(CC2CCCCN2)C2CCCCC2)CC1 (stereo not given) | inactive |
| Cc1cc2c(s1)c1cnn(Cc3cccc(C)c3F)c(=O)c1n2C | inactive |
